Test results taken from paper PMC4336329 (PLoS ONE, 2015).
Out of some 310,000 compounds screened, about 14,000 (4.5%) showed an effect of 50% or more. Effects have a minus sign here. The full list was thinned out, with strong results kept by preference. Where a SMILES comes first, the peptide text is derived from it. The star is where a group is joined. Boc = CC(C)(C)OC(=O)*; OtBu = CC(C)(C)O*

Molecular target: human ether-à-go-go-related gene (hERG) potassium channel (human, UniProt Q12809)
Experiment: primary screen, population patch clamp on CHO cells stably expressing hERG; higher = less effect of the substance
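Also: peak tail current of the secondary pulse compared with the same well before compound.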

Sequence of human ether-à-go-go-related gene (hERG) potassium channel (Q12809 whole entry, looked up): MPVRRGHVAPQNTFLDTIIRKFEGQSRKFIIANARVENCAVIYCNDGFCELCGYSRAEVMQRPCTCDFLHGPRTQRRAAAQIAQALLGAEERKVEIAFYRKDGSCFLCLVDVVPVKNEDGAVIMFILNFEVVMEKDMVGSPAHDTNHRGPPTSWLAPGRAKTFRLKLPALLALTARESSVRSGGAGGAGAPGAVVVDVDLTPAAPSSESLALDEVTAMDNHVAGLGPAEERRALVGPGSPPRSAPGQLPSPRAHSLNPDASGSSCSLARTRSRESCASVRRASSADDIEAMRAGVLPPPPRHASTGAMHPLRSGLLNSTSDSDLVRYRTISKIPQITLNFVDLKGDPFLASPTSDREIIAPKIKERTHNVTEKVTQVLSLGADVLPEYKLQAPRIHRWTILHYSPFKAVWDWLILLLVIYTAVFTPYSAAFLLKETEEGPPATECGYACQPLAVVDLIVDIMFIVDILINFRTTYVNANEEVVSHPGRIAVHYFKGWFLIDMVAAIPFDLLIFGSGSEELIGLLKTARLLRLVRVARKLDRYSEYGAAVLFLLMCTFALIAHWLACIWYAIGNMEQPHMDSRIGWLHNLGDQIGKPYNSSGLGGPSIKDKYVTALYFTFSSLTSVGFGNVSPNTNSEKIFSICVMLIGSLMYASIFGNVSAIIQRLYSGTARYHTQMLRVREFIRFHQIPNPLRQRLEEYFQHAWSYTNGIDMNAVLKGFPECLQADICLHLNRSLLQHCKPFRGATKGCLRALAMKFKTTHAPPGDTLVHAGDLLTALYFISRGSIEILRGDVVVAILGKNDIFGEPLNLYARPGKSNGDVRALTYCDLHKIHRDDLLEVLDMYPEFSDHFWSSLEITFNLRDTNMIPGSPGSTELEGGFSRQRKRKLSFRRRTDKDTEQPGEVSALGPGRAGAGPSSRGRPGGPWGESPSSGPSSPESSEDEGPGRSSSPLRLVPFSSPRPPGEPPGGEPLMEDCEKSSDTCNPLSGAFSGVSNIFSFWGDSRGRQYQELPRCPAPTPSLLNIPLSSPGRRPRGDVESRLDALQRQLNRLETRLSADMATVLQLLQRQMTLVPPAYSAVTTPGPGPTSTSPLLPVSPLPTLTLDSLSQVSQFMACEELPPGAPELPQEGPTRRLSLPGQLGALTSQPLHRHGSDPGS

Compound | hERG current change (%, negative = inhibition) at 10uM [%]
CCOC(=O)Nc1ccc2c(c1)ncn2C1CCCCC1 | -8.98
CC1CCN(C(=O)c2ccc(-n3cnnn3)cc2)CC1 | -72.1
O=C(NCCN1CCOCC1)C(=O)NCc1ccco1 | 19.5
CCCC(=O)N(CCN1CCOCC1)c1nc2c(OCC)cccc2s1.Cl | 9.08
CCCC1Cc2nc(Cl)c(C#N)cc2CO1 (centres unmarked) | 15.6
Cc1ccc2c(c1)N(CCC(=O)N1CCC3(CC1)OCCO3)C(=O)CO2 | -16.8
CCc1cc(=O)oc2c(C)c(O)c(CN3CCCCC3)cc12 | -0.833
Cc1c(Cl)cnc(NC(=O)COC(=O)Cc2coc3ccc4ccccc4c23)c1Cl | -7.96
O=C(/C=C/c1ccco1)NC(=S)Nc1ccc(O)c(-c2nc3ccccc3s2)c1 | 13.2
O=C(O)/C=C/C(=O)Nc1cccc(C(F)(F)F)c1 | 7.79
Cc1cccc(CN2CCN(Cc3nc4c(s3)CCCC4)CC2CCO)n1 (centres unmarked) | -28.6
COc1ccc([C@H]2CC(=O)C=C(c3ccc(OC(F)(F)F)cc3)C2)cc1 | 5.59
Cn1ncc(C(=O)Nc2ccc(OC(F)(F)F)cc2)c1-n1cccc1 | -81.3
CN(C)S(=O)(=O)N1CCC(CO)(Cc2cccc(C(F)(F)F)c2)CC1 | -4.25
O=c1oc2cc(S(=O)(=O)NCCCO)ccc2c2ccc(S(=O)(=O)NCCCO)cc12 | 16.1
Cc1cc(C)n2nc(SCC(=O)NC3CCCCC3)nc2n1 | 1.68
CC(C)C[C@@H](CO)N1CCN(Cc2ccccc2)CCC1=O | 6.02
COc1ccc(N2CCN(CCCNC(=O)C(=O)c3c[nH]c4ccccc34)CC2)cc1 | -69.7
C=CCn1c(COc2ccc(Cl)cc2)nnc1SCC(=O)NCC(=O)OCC | -31.4
CC1CN(C(=O)c2ccc(CNS(=O)(=O)c3cccc(C(F)(F)F)c3)cc2)CC(C)O1 (centres unmarked) | 9.72
CC(c1ccccc1)n1cncc1C(=O)O (centres unmarked) | 18
CCC1(c2ccccc2)NC(=O)N(CC(=O)Nc2ccccc2N2CCCC2)C1=O (centres unmarked) | 1.38
CCc1nc2sc3c(c2c(=O)n1N)CC(C)(C)OC3 | 7.31

Compound | hERG current change (%, negative = inhibition) at 10uM [%]
CC(NC(=O)/C=C/c1ccco1)c1nc2ccccc2n1Cc1cccc(Cl)c1 (centres unmarked) | -67.2
Cc1cc(NC(=O)CSc2nnc(-c3ccco3)n2Cc2ccccc2)no1 | -44.3
Cc1ccc2nc(Nc3ncc4c(n3)CC(C)(C)CC4=O)nc(C)c2c1 | 15.3
O=C(CN1CCCN(S(=O)(=O)c2ccc(Br)s2)CC1)Nc1ccc(Cl)cc1 | -28.7
Cc1cccc(C)c1NC(=O)CNC(=O)CN1C(=O)NC2(CCc3ccccc32)C1=O (centres unmarked) | 1.69
COc1ccc(N/N=C(\C#N)C(=N)N2CCOCC2)cc1 | 11.4
O=C(O)CCSc1nnc(COc2ccc([N+](=O)[O-])cc2)n1-c1ccccc1 | 22.8
COC(=O)C1=C(c2ccc(F)cc2OCc2ccccc2)C[C@@H]2CC[C@H]1N2C(=O)NCCO | 3.42
Fc1ccc(CN2CCN(C(c3ccccc3)c3ccccc3)CC2)cc1.O=C(O)C(=O)O | 15
O=S(=O)(c1ccc(Cl)cc1Cl)N1CCCC1c1cccnc1 (centres unmarked) | 7.32
CCC(C(=O)NC1CC1)n1nc(C)c2c(C)n(-c3ccc(C)cc3)nc2c1=O (centres unmarked) | -62
CCOc1cccc(=O)c2c(C)n(CC(=O)c3ccccc3)c(C)c12 | -6.91
Cc1ccc(OCc2cc(C(=O)NC(C)Cc3cccc(C)n3)no2)cn1 (centres unmarked) | 17.8
CC(NC(=O)C(CC(=O)OC(C)(C)C)NC(=O)OC(C)(C)C)C(N)=O (centres unmarked) (Boc-Asp(OtBu)-Ala-NH2; configuration not given here) | -5.99
CCCc1nn(C)c2c(=O)[nH]c(-c3ccccc3OCC)nc12 | 7.87
O=C(Cc1ccccc1)NCC(=O)N1CCN(c2ccccc2)CC1 | 5.93
CCOc1nc(NCCN2CCOCC2)nc(NC(C)C)n1 | -9.84
CN(C)C=O.CN(C)c1ccc(/C=C/c2nc3ccccc3c(=O)n2-c2ccc(C(=O)O)cc2)cc1 | 19.8
COc1ccccc1NC(=O)CCCCCN1C(=O)c2cccc([N+](=O)[O-])c2C1=O | -39.2
N#CCc1c(C#N)c(N)nc(N2CCN(S(=O)(=O)c3ccccc3F)CC2)c1C#N | -9.75
O=C(c1ccccc1)N1CCN(c2ccc([N+](=O)[O-])cc2-n2cccc2)CC1 | -54.5
O=C(Nc1ccccc1C(=O)N1CCN(CCO)CC1)c1cccc([N+](=O)[O-])c1 | 7
Cc1ccc(-n2nnc3c(=O)n(CC(=O)N4CCOCC4)cnc32)cc1 | -3.25

Compound | hERG current change (%, negative = inhibition) at 10uM [%]
O=[N+]([O-])c1ccc(CN2CCSCC2)cc1 | 15.5
Cc1nn(CCC#N)c2c1P(=S)(N1CCCC1)OC(c1ccc(F)cc1)=N2 (centres unmarked) | -7.21
Cc1nn(Cc2ccc(Cl)cc2)c(C)c1NC(=O)c1ccc([N+](=O)[O-])cc1 | -72.6
O=C(/C=C/c1cccc(Cl)c1)NCCN1CCOCC1 | -14.7
CC1CCC(C(C)C)C(OC(=O)COC(=O)c2cccn2C)C1 (centres unmarked) | 16.1
N#Cc1nc(COc2ccccc2Cl)oc1NCc1cccnc1 | -51.2
CCc1ccc2[nH]c(=O)c(CN(CCCN3CCOCC3)C(=O)Nc3ccc(F)cc3)cc2c1 | -68.1
COc1cc2c(C(=O)Nc3ccc4c(c3)OCO4)cn(CC(C)C)c(=O)c2cc1OC | -2.44
O=C(COc1ccc(Br)cc1)Nc1ccc([N+](=O)[O-])cn1 | -19.7
CN(C)CCNC(=O)c1cccc(NS(=O)(=O)c2ccc(Cl)c(Cl)c2)c1 | 0.919
Cc1ccc(NC(=O)Cn2cc(C=O)c3ccccc32)cc1 | 17.5
CC1(C)Cc2c(C#N)c(NCCCO)nc(-c3ccccc3)c2CO1 | -56
CSCC[C@H](NC(=O)c1cccs1)C(=O)N1CCC2(CC1)NCCc1[nH]cnc12 | 10.2
CC1CC(C)CN(CCCNC(=O)c2ccc3nc(N4CCOCC4)sc3c2)C1 (centres unmarked) | -19.5
CCN(CC)c1ccc(CN(C)CCc2ccc(OC)c(OC)c2)cc1 | -66.1
CN(C)CCN(CC1CCCN(Cc2ccccc2F)C1)C(=O)c1ccc(F)cc1 (centres unmarked) | 3.46
O=C(c1ccc2c3c(cccc13)CC2)C1CCCN(C(=O)c2ccc(=O)[nH]c2)C1 (centres unmarked) | 4.99
OCCC1CN(Cc2nc3c(s2)CCCC3)CCN1CCc1ccccc1 (centres unmarked) | -61.4
Cc1nc2c(C#N)cnn2c2c1CCN(Cc1ccccc1)N2C | -58
O=C(NC1CC2CCCC(C1)N2Cc1ccccc1)C1CCCCC1 (centres unmarked) | -25.2
COc1ccc(Nc2nc(N)nc(CSc3nccn3C)n2)cc1 | 4.64
O=C(O)c1ccccc1-n1c2ccccc2c2ccccc21 | 19
Nc1ncncc1-c1ccc([N+](=O)[O-])cc1 | -9.28

Compound | hERG current change (%, negative = inhibition) at 10uM [%]
CN(Cc1nc2ccccc2c(=O)[nH]1)C(=O)c1ccccc1OCc1ccc(Cl)cc1 | -58.2
CC1(c2nnc(Cc3ccccc3)o2)CC(c2cccc([N+](=O)[O-])c2)=NO1 (centres unmarked) | -7.45
Cc1n[nH]c(=S)n1/N=C/c1ccc(OCc2ccc(Cl)cc2Cl)cc1 | 11.1
COc1ccc(C(=O)/C=C/Nc2ccccn2)cc1 | 2.01
Cl.Clc1ccccc1CNCc1ccncc1 | -0.497
CCOc1ccc(C(=O)N[C@H](C(=O)O)C(C)C)cc1 | 7.22
Cc1ccc(S(=O)(=O)N2CCC(C(=O)OCC(=O)N3CCc4ccccc43)CC2)cc1 | -25.4
CCCc1ncc(CN2CCCC(C(=O)Nc3ccc(-c4cccc(OC)c4)cc3)C2)cn1 (centres unmarked) | -39.7
COc1ccc(-c2cc(C(=O)Nc3ccccc3O)c3ccccc3n2)cc1 | 13.1
COc1cccc(NC(=O)C23CCC(C)(C(=O)O2)C3(C)C)c1 (centres unmarked) | -5.46
CCOc1ccc(CN2CCN(Cc3ccon3)CC2CCO)cc1 (centres unmarked) | -62.8
COc1ccccc1N1CCN(S(=O)(=O)c2ccc(-n3cnnn3)c(C)c2)CC1 | -13.7
Cc1cccc(C)c1NC(=O)CNC(=O)C(NC(=O)c1ccc(C(C)(C)C)cc1)C(C)C (centres unmarked) | 14.4
C#CCOCCOCCOCCNc1nc(N2CCN(C(=O)[C@H](CCCCN)n3cc(C(N)[C@H](C)CC)nn3)CC2)nc(N2CCN(C(=O)[C@H](CCC(=O)O)n3cc(C(N)[C@H](C)CC)nn3)CC2)n1.Cl (some centres unmarked) | 13.5
Cc1ccc(S(=O)(=O)N2CCN(CC(=O)N/N=C\c3ccncc3)CC2)cc1 | -66.8
CCOC(=O)c1ccc2c(c1)n(CC)c(C)[n+]2CC.[I-] | 23.7
COc1ccc(N2CC(O)(c3ccc(C)cc3)[N+]3=C2CCCC3)cc1.[Br-] (centres unmarked) | -38.9
COc1cc(C2Nc3cccc4cccc(c34)N2)ccc1OC(C)=O | 11.2
CC(C)c1cc(-c2cc(-c3ccccc3)on2)nc(NC2CCCC2)n1 | 6.4
OCCC1CN(Cc2nc3c(s2)CCCC3)CCN1Cc1ccccc1 (centres unmarked) | -22.5
